The panel holds about 83,000 compounds, 20% with a hit somewhere; the sample as a whole holds those more often.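 Method: cells in 96-well plates; compound added at one concentration; 48 h incubation; percent growth measured; values under 10 scored active.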 Unmarked numbers belong to inactive results. Active and inactive are the calls of the source.
Legend:
Assay in all cases: NCI-60 one-dose screen, 48 h (100 = growth as untreated, 0 = no growth, -100 = all killed)
Conditions in all cases: 10 µM unless noted
[1] = system: DU-145 prostate
[2] = system: K-562 leukemia
[3] = system: MALME-3M melanoma
[4] = system: MDA-MB-231 breast
[5] = system: RXF 393 renal
[6] = system: SF-268 CNS
[7] = system: SF-295 CNS
[8] = system: SF-539 CNS
[9] = system: UACC-257 melanoma
[10] = system: M14 melanoma
[11] = system: HCT-15 colon
[12] = system: HT29 colon
[13] = system: SNB-75 CNS
[14] = system: SNB-19 CNS
[15] = system: U251 CNS
[16] = system: PC-3 prostate
[17] = system: SK-MEL-5 melanoma
[18] = system: UACC-62 melanoma
[19] = system: LOX IMVI melanoma
[20] = system: SK-MEL-28 melanoma

Structure (SMILES) | growth [1] | growth [2] | growth [3] | growth [4] | growth [5] | growth [6] | growth [7] | growth [8] | growth [9] | growth [10] | growth [11] [%] | growth [12] | growth [13] | growth [14] [%] | growth [15] | growth [16] [%] | growth [17] | growth [18] | growth [19] | growth [20]
Nc1nc(N)c2c(n1)NC(c1ccc(F)cc1)C1CCc3ccccc3C1=N2 (stereo not given) | 62.1% | 21.4% | 17.2% | 80.8% | 83.1% | 76.1% | 34.2% | 56.8% | 45.6% | 62.8% | 49.6 | 27.9% | 63.1% | 70.7 | 41.8% | 45 | 1.07% (active) | 47.5% | 52.8% | 93.4%
CCC(Br)(CC)C(=O)c1ccc(OCC(=O)O)c(Cl)c1Cl | 114% | 114% | 107% | 107% | 88.8% | 100% | 81.6% | 96.9% | 124% | 116% | 103 | 110% | 92.7% | 104 | 106% | 108 | 97.7% | 87.4% | 96.9% | 111%
Nc1cc(Cl)cc2cccnc12 | 109% | 98.1% | 122% | 95.8% | 112% | 88% | 114% | 98% | 127% | 115% | 103 | 101% | 79.9% | 109 | 111% | 87.5 | 101% | 103% | 88.1% | 113%
CCOC(=O)c1nn(C2CCCCO2)c2ccc(NC(=O)Cn3nnc4ccccc43)cc12 (stereo not given) | 104% | 91.3% | 105% | 96.4% | 125% | 101% | 99.3% | 100% | 100% | 102% | 95.9 | 115% | 78.6% | 86.5 | 96.4% | 110 | 99.1% | 99.9% | 96.5% | 106%
CCCCNC(=O)NS(=O)(=O)Cc1ccccc1 | 111% | 99.7% | 117% | 127% | 124% | 107% | 116% | 101% | 104% | 106% | 109 | 114% | 95.3% | 114 | 96.4% | 102 | 107% | 104% | 107% | 108%
CN(C)CCOc1ccc(/C(=C(/CCCl)c2ccccc2)c2ccccc2)cc1 | 49.6% | 1.34% (active) | -57.8% (active) | -11% (active) | -41.7% (active) | 33% | 4.51% (active) | 1.72% (active) | -52.4% (active) | -52.2% (active) | 23.9 | -78.8% (active) | 36.8% | 36.2 | -54.6% (active) | 18.7 | -98.3% (active) | -21.7% (active) | -84.6% (active) | -30.3% (active)
COc1cc(-c2nc(SCCC(C)C)nc(Nc3ccccc3)c2C#N)cc(OC)c1OC | 97.1% | 93.7% | 104% | 59.8% | 114% | 95.9% | 100% | 96.2% | 107% | 100% | 96.8 | 82.3% | 66.8% | 99.4 | 85% | 83.8 | 97.3% | 71.8% | 99.4% | 103%
CCN(CC)CCS(=O)(=O)CCNc1ccnc2cc(Cl)ccc12 | -24% (active) | 7.87% (active) | 1.04% (active) | -2.95% (active) | -17.2% (active) | 4.55% (active) | 25.9% | -2.68% (active) | 59% | -10.5% (active) | 10.1 | -21.1% (active) | 9.48% (active) | 70 | -4.39% (active) | 33 | 29.5% | 29.7% | 11.3% | 49.5%
